Results on 40 compounds are retold here after PubChem BioAssay (NCI).

SMILES strings stand for the structures. This is part of a sample that, as a whole, favours compounds with a hit. Of some 83,000 tested, about 20% had one in any assay.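 A percent growth of 40 corresponds to 60% growth inhibition; 0 means no net growth; -100 means all cells died. Active threshold: below 10.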 Unmarked numbers belong to inactive results. Calls of active or inactive are those of the source.

This assay has as its system MCF7 breast. The assay is described as follows: NCI-60 one-dose screen, 48 h (100 = growth as untreated, 0 = no growth, -100 = all killed). As to conditions: 10 µM.
Consider `CC(C)(C)c1ccc(S(=O)(=O)Oc2ccc(NC(=O)C3CCCCC3)cc2)cc1`, for which the growth is 19.8%.

Take `OCCn1cccn1`: the growth was 116%.

Turning to `O=C(/C=C/C=C/c1c(C2CC2)nc2ccccc2c1-c1ccc(F)cc1)c1cccs1`, the growth is 12.4%.

Consider `NS(=O)(=O)c1ccc(N2N=C(c3ccccc3)CCC2=O)cc1`, for which the growth is 95.4%.

On to `COc1cc(C2C(C#N)=C(N)Oc3cc(O)ccc32)cc(OC)c1OC` (stereo not given), for which the growth was 19.9%.

Take `CC(C)N(CCOc1ccc(-c2nc3sccn3c2-c2ccnc(S(C)(=O)=O)n2)cc1)C(C)C`: the growth was 82.5%.

Turning to `CCCCCCCCCCCCCCCCCC[n+]1ccc2c(C)c3c(c(C)c2c1)c1cc(O)ccc1n3CC`, the growth was 28.3%.

As to `CC(C)c1cc(N=O)cc(C(C)C)c1O`, the growth was 103%.

Take `NS(=O)(=O)Oc1ccc2c(ccn2C(=O)C23CC4CC(CC(C4)C2)C3)c1`: the growth was 120%.

With `COc1cc(-c2nn(-c3cccc(NC(=O)NCCNC(=O)c4ccccc4)c3)cc2-c2ccncc2)ccc1Cl`, the growth is 6.01% (active).

On to `CCOC(=O)N/N=C/c1ccc(OC)c(OC)c1`, for which the growth is 98.7%.

For the compound `CC(C)Cc1ccc([C@H](C)C(=O)O)cc1`, the growth was 94.8%.

With `CCc1ccc(C2=NN(c3ccc(S(C)(=O)=O)cc3)C(=O)CC2)cc1`, the growth was 26%.

For `CN1CCc2c(sc3nc4n(-c5ccc(Cl)cc5)c(=O)[nH]n4c(=O)c23)C1`, the growth was 91.7%.

Take `CC(C)(C)OC(=O)N1CCc2c(sc3ncnc(N/N=C/c4cccc5ccccc45)c23)C1`: the growth is 2.21% (active).

For `COc1ccccc1-n1c(-c2csc(NC(C)=O)n2)n[nH]c1=S`, the growth is 97.5%.

For the compound `CCCCC1(O)CCCCC1`, the growth is 101%.

As to `CNS(=O)(=O)Oc1ccc(-c2sc3cc(OS(=O)(=O)NC)ccc3c2C(=O)c2ccc(OCCN3CCCCC3)cc2)cc1`, the growth is 30.5%.

Turning to `CCOC(=O)C1C(C(=O)OCC)C2C(=O)C3C(C(=O)OCC)C(C(=O)OCC)C3C(=O)C12` (stereo not given), the growth is 99.8%.

Take `C[C@]12CC[C@@H]3c4ccc(O)cc4CC[C@H]3[C@@H]1CC[C@@H]2NS(=O)(=O)c1ccc(C(F)(F)F)cc1`: the growth is 2.42% (active).

For `COc1cc2cc(Oc3ccc(NC(=O)Nc4ccc(Cl)c(Cl)c4)cc3)c(C)nc2cc1OC`, the growth was 13.8%.

As for `Cc1c(C(N)=O)sc2c1c(=O)n(Cc1ccccc1)c1nnc(-c3ccc(Br)cc3)n21`, the growth is 21.5%.

With `O=C(NCCCNS(=O)(=O)c1ccc(Cl)cc1)Nc1ccc(-n2cc(-c3ccncc3)c(-c3ccc(Cl)c(O)c3)n2)cc1`, the growth was 13.8%.

In the case of `CNC(=O)c1cc(Oc2ccc3c(c2)sc2nc(-c4ccc(N)cc4)cn23)ccn1`, the growth was 20.2%.

In the case of `O=C1CSC(=S)N1/N=C/c1ccc(Cl)s1`, the growth is 101%.

`COc1ccc(-c2cc(-c3ccc(Cl)cc3)nc(SCCCC(=O)NO)n2)cc1`: the growth was 0.343% (active).

Take `COc1ccc(-c2nn(-c3cccc(Cl)c3)cc2-c2cc(-c3ccccc3)nc(N)n2)cc1`: the growth was 12.9%.

Take `O=[N+]([O-])c1cccc(/C=N/NC(=S)NC23CC4CC(CC(C4)C2)C3)c1`: the growth is 66.9%.

Consider `O=C1c2c(c3c4ccccc4n(CCCCCCN4CCOCC4)c3c3[nH]c4ccccc4c23)C(=O)N1O`, for which the growth was 6.49% (active).

For the compound `Nc1cc(-c2ccncc2)c[nH]c1=O`, the growth is 91%.

Consider `COc1cc(-c2nn(-c3ccc(NC(=O)NCCCNC(=O)c4ccccc4)cc3)cc2-c2ccncc2)ccc1Cl`, for which the growth was 12.8%.

As to `C=CCn1c(SCC(=O)Nc2ccc(C(=O)/C=C/c3cc(OC)c(OC)c(OC)c3)cc2)nnc1-c1cc(-c2ccc(Cl)cc2)nc2ccccc12`, the growth was 38.6%.

Turning to `CCCCCOC(=O)Nc1nc(=O)n(C2O[C@H](C)[C@@H](O)[C@H]2O)cc1F` (stereo not given in full), the growth was 99.8%.

In the case of `COc1ccc2c(c1)OC(N)=C(C#N)C2c1cc(OC)c(OC)c(OC)c1` (stereo not given), the growth is 13.3%.

On to `CC(C)(C)OC(=O)N1CCc2c(sc3ncnc(N/N=C/c4ccccc4Br)c23)C1`, for which the growth is -12% (active).

As for `Cc1cc(CCNC=O)c(C)c2c1sc1ccccc12`, the growth is 100%.

In the case of `Nc1ccn(Cc2nnc(CCC(=O)c3nc4ccccc4[nH]3)o2)c(=O)n1`, the growth is 35.7%.

Consider `CNC(=O)c1cc(Oc2ccc3c(c2)sc2nc(-c4ccc(NC(=O)Nc5ccc(Cl)c(C(F)(F)F)c5)cc4)cn23)ccn1`, for which the growth was 82.6%.

`COc1ccc(/C=C/C(=O)C(=O)/C=C/c2ccc(OC)c(OC)c2)cc1OC`: the growth was 4.02% (active).

As for `COc1ccc(C(c2ccc(OCCN(C)C)cc2)c2cc3ccccc3c3ccccc23)cc1` (stereo not given), the growth is 2.13% (active).
